This is an account of results in PubChem BioAssay AID488984 (The Scripps Research Institute Molecular Screening Center, 2010).

The inhibition is the relative decrease from the control value, in per cent.

A number with no mark means an inactive call. Cut-off read from the data, not from the text of the source: active = inhibition above about 55%; inactive = the rest.

The experiment concerns SARS coronavirus 3C-like protease (3CLpro, nsp5). Description: blockers of SARS 3CLpro activity – biochemical, fluorescence, set 2, late-stage follow-up (AID 488984). To be noted: recombinant 3CLpro, fluorogenic peptide cleavage; at 100 µM; active compounds read high.
As for `CC(C)(C)NC(=O)C(c1ccsc1)N(C(=O)Cc1c[nH]c2ccccc12)c1ccc(OCF)cc1` (configuration not stated), the inhibition is 35.6%. For the compound `CC(C)(C)NC(=O)C(c1ccsc1)N(C(=O)Cc1cccc2ccccc12)c1ccc(OCF)cc1` (configuration not stated), the inhibition is 18.2%.

Regarding `CC(C)(C)NC(=O)C(c1ccsc1)N(C(=O)c1ccco1)c1ccc(OC(F)F)cc1` (configuration not stated), the inhibition is 25.9%. As to `CC(C)c1ccc(N(C(=O)c2cccc3c2CCCC3)C(C(=O)NC(C)(C)C)c2cccnc2)cc1` (configuration not stated), the inhibition was -5.03%. As to `CC(C)c1ccc(N(C(=O)c2n[nH]c3ccccc23)C(C(=O)NC(C)(C)C)c2cccnc2)cc1` (configuration not stated), the inhibition was 13.2%. The result for `CC(C)(C)NC(=O)C(c1ccsc1)N(C(=O)c1n[nH]c2ccccc12)c1ccc(OC(F)F)cc1` (configuration not stated) reads 14.3%; that for `CC(C)c1ccc(N(C(=O)Cc2c[nH]c3ccccc23)C(C(=O)NC(C)(C)C)c2cccnc2)cc1` (configuration not stated), 3.78%; that for `CC(C)(C)NC(=O)C(c1cccnc1)N(C(=O)c1ccc(C#N)cc1)c1ccc(OCF)cc1` (configuration not stated), -7.47%.

Regarding `CC(C)(C)NC(=O)C(c1ccsc1)N(C(=O)Cc1cccc2ccccc12)c1ccc(F)cc1` (configuration not stated), the inhibition was 19.2%.

As to `CC(C)(C)NC(=O)C(c1ccsc1)N(C(=O)Cc1cccnc1)C1CC1` (configuration not stated), the inhibition was 25.9%. In the case of `CC(C)(C)NC(=O)C(c1ccsc1)N(C(=O)c1n[nH]c2ccccc12)c1ccc(C(C)(C)C)cc1` (configuration not stated), the inhibition was 17.9%. Under `CC(C)(C)NC(=O)C(c1cccnc1)N(C(=O)Cc1cccc2ccccc12)c1ccc(F)cc1` (configuration not stated) stands -7.86%.
